From PubChem BioAssay AID1159580 (chemical genetic matrix, 2015)
Where “and” joins values, the source holds several entries; their conditions need not be identical. Equal entries are not always repeated. The campaign covered roughly 5,500 compounds. About 2,000 (36%) were called active. Not shown: some 18% with an inconclusive outcome. No stated cut-off is given here; in the data, active means normalized growth mostly below about 0.91 (no sharp cut-off); inconclusive means no clear call, values can overlap the other calls; inactive means mostly above about 0.92. The list shows a part of the results.

Assay: chemical genetic growth profiling, strain panel (AID 1159580);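 further: tested at 20 µM; growth read once vehicle control cultures reached saturation at 30 °C; 1 = growth at the plate median or of vehicle wells; lower values mean less growth of the strain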
Settings: S. cerevisiae deletion strains, growth OD

Measured: normalized growth

CC(C)=CCC1=C(O)c2ccccc2C(=O)C1=O
inactive: locus YAL013W, strain DEP1, hits give low values 0.949 | locus YBR021W, strain FUR4, hits give low values 1.05 | locus YBR229C, strain ROT2, hits give low values 0.963 | locus YDL035C, strain GPR1, hits give low values 0.97 | locus YDL074C, strain BRE1, hits give low values 0.994 | locus YDL101C, strain DUN1, hits give low values 0.951 | locus YDL134C, strain PPH21, hits give low values 0.958 | locus YDR101C, strain arx1, hits give low values 0.941 | locus YDR150W, strain NUM1, hits give low values 0.934 | locus YDR162C, strain NBP2, hits give low values 0.872 | locus YDR195W, strain ref2 0.976 | locus YDR502C, strain sam2, hits give low values 0.968 | locus YEL061C, strain CIN8, hits give low values 0.932 | locus YER110C, hits give low values 0.96 | locus YER155C, strain BEM2, hits give low values 0.962 | locus YER167W, strain BCK2, hits give low values 0.956 | locus YGL240W, strain doc1, hits give low values 0.924 | locus YGL248W, strain PDE1, hits give low values 0.964 | locus YGR078C, strain PAC10, hits give low values 0.986 | locus YGR135W, strain pre9, hits give low values 0.953 | locus YGR229C, strain SMI1, hits give low values 0.992 | locus YGR252W, strain gcn5, hits give low values 1 | locus YHR013C, strain ard1, hits give low values 0.904 | locus YHR030C, strain SLT2, hits give low values 0.936 and 0.964 | locus YHR079C, strain IRE1 (second series), hits give low values 0.941 | locus YHR079C, strain IRE1, hits give low values 0.961 | locus YHR094C, strain hxt1, hits give low values 0.96 | locus YHR129C, strain ARP1, hits give low values 0.952 | locus YHR200W, strain rpn10, hits give low values 0.932 | locus YIL066C, strain RNR3, hits give low values 0.965 | locus YIL073C, strain SPO22, hits give low values 0.824 | locus YIR030C, strain dcg1, hits give low values 0.945 | locus YJL095W, strain BCK1, hits give low values 0.944 and 0.936 | locus YJL134W, strain LCB3, hits give low values 0.95 | locus YJL168C, strain set2, hits give low values 0.95 | locus YJL187C, strain SWE1 (second series), hits give low values 0.957 | locus YJR043C, strain POL32, hits give low values 1.04 | locus YJR066W, strain TOR1, hits give low values 0.875
active: locus YAL021C, strain ccr4, hits give low values 0.748 | locus YAL026C, strain drs2, hits give low values 0.472 | locus YAL030W, strain snc1, hits give low values 0.799 | locus YBL061C, strain skt5, hits give low values 0.774 | locus YBR009C, strain hhf1, hits give low values 0.804 | locus YBR023C, strain chs3, hits give low values 0.749 | locus YBR171W, strain sec66, hits give low values 0.707 | locus YBR231C, strain swc5, hits give low values 0.718 | locus YBR279W, strain paf1, hits give low values 0.76 | locus YCL011C, strain gbp2, hits give low values 0.795 | locus YCL016C, strain dcc1, hits give low values 0.762 | locus YCL029C, strain bik1, hits give low values 0.899 | locus YCL069W, strain vba3, hits give low values 0.675 | locus YCR088W, strain abp1, hits give low values 0.799 | locus YDL005C, strain med2, hits give low values 0.759 | locus YDL040C, strain nat1, hits give low values 0.843 | locus YDL185W, strain tfp1, hits give low values 0.86 | locus YDL192W, strain arf1, hits give low values 0.896 | locus YDR001C, strain nth1, hits give low values 0.816 | locus YDR069C, strain doa4, hits give low values 0.719 | locus YDR137W, strain rgp1, hits give low values 0.328 | locus YDR159W, strain sac3, hits give low values 0.549 | locus YDR297W, strain sur2, hits give low values 0.832 | locus YDR318W, strain mcm21, hits give low values 0.902 | locus YDR334W, strain swr1, hits give low values 0.795 | locus YDR335W, strain msn5, hits give low values 0.514 | locus YDR388W, hits give low values 0.928 | locus YDR392W, strain spt3, hits give low values 0.703 | locus YEL003W, strain gim4, hits give low values 0.788 | locus YEL037C, strain rad23, hits give low values 0.825 | locus YEL061C, strain CIN8 (second series), hits give low values 0.799 | locus YER015W, strain faa2, hits give low values 0.648 | locus YER016W, strain bim1, hits give low values 0.635 | locus YER111C, strain swi4, hits give low values 0.564 | locus YER155C, strain BEM2 (second series), hits give low values 0.792 | locus YFR010W, strain ubp6, hits give low values 0.752 | locus YGL078C, strain dbp3, hits give low values 0.914 | locus YGL086W, strain mad1, hits give low values 0.879 | locus YGL167C, strain pmr1, hits give low values 0.0913 | locus YGL173C, strain kem1, hits give low values 0.745 | locus YGL227W, strain vid30, hits give low values 0.767 | locus YGL253W, strain hxk2, hits give low values 0.592 | locus YHR027C, strain rpn1, hits give low values 0.537 | locus YHR142W, strain chs7, hits give low values 0.421 | locus YIL125W, strain kgd1, hits give low values 0.93 | locus YJL092W, strain hpr5, hits give low values 0.793 | locus YJL095W, strain BCK1 (second series), hits give low values 0.675 | locus YJL115W, strain asf1, hits give low values 0.861 | locus YJL129C, strain trk1, hits give low values 0.554 | locus YJL154C, strain vps35, hits give low values 0.815 | locus YJL164C, strain tpk1, hits give low values 0.775 | locus YJL166W, strain qcr8, hits give low values 0.714 | locus YJL187C, strain SWE1, hits give low values 0.789
